Compounds with a hit are over-represented: about 7.6% of the library has one in this group of screens.
Cy5 interf NS3h: Cy5 fluorescence quenchers or enhancers, artefact control for HCV NS3 helicase inhibitor project, biochemical, ChemBridge library, Cy5 readout. Cy5-dT15 DNA with NS3h, fluorescence interference; actives lie on both sides; signal over control mean, under 1 quenches. fluorescence interference ratio at 100 µM. 16,000 tested, 6% active. AID 720488, 2013;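 active means compound fluorescence over control fluorescence at most 0.8, a quencher, or at least a set upper limit, an enhancer; inactive means ratio between 0.8 and the set upper limit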
NS3h inh CB: HCV NS3 helicase inhibitors, primary screen, biochemical, fluorescence polarization, ChemBridge library; Hepatitis C virus NS3 helicase; NS3h Cy5-dT15 DNA binding; inhibition, % at 100 µM; 16,000 tested, 1.6% active;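 active means inhibition above the average over every tested compound plus 3 SD, cut at about 40% in these data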
Hits are given with their value.

What do the screens show for `CCC1=NN(C(=O)c2ccc([N+](=O)[O-])cc2)C(O)(c2ccncc2)C1` (stereo not given)?
Cy5 interf NS3h: inactive; NS3h inh CB: inactive

How did COc1cc(/C=N\n2cnnc2)cc(OC)c1O do in these assays?
Cy5 interf NS3h: 0.67; NS3h inh CB: inactive

What do the screens show for `CN(C)c1ccc(C(=O)N2CCN(c3ccccc3)CC2)cc1`?
Cy5 interf NS3h: inactive; NS3h inh CB: inactive

What do the screens show for `O=C(CN1C(=O)c2ccccc2C1=O)N1CCCCCC1`?
Cy5 interf NS3h: inactive; NS3h inh CB: inactive

How did O=C(Oc1ccccc1C(=S)N1CCOCC1)c1cccc2ccccc12 do in these assays?
Cy5 interf NS3h: inactive; NS3h inh CB: inactive

Results for O=C(CSc1ncc(-c2ccccc2)[nH]1)Nc1ccc(F)cc1 ?
Cy5 interf NS3h: 0.78; NS3h inh CB: inactive

Results for Cn1c(-c2ccc(-c3nc4cnccc4n3C)cc2)nc2cnccc21 ?
Cy5 interf NS3h: 1.2; NS3h inh CB: inactive

What do the screens show for `CN(C)/C=C/C=C1\CC(=O)N(c2ccccc2)C1=O`?
Cy5 interf NS3h: inactive; NS3h inh CB: inactive

Results for CC(=O)Nc1ccccc1NC(=O)c1ccc(F)cc1 ?
Cy5 interf NS3h: inactive; NS3h inh CB: inactive

How did CC1CN(S(=O)(=O)c2ccc(C(=O)Nc3nc(-c4ccc([N+](=O)[O-])cc4)cs3)cc2)CC(C)O1 (stereo not given) do in these assays?
Cy5 interf NS3h: inactive; NS3h inh CB: inactive

Results for CC1(C)CC(=O)C2=C(C1)OC1=C(C(=O)CC(C)(C)C1)C2c1cccc([N+](=O)[O-])c1 ?
Cy5 interf NS3h: inactive; NS3h inh CB: inactive

Results for O=Cc1ccc(/C=C2/SC(=S)N(Cc3ccccc3)C2=O)cc1 ?
Cy5 interf NS3h: 0.72; NS3h inh CB: inactive

How did CCOC(=O)c1nc2nc(-c3cccs3)cc(C(F)(F)F)n2n1 do in these assays?
Cy5 interf NS3h: 0.75; NS3h inh CB: inactive

How did Cc1ccc(OCCOCCOc2ccc(Cl)cc2/C=C2/SC(=S)NC2=O)cc1 do in these assays?
Cy5 interf NS3h: inactive; NS3h inh CB: inactive

How did CCN1C(=O)/C(=C\c2ccc(N(C)C)cc2)SC1=S do in these assays?
Cy5 interf NS3h: 1.2; NS3h inh CB: inactive

What do the screens show for `COc1ccc(N(CC(=O)Nc2cccc(Br)c2)S(=O)(=O)c2ccc(C)cc2)cc1`?
Cy5 interf NS3h: inactive; NS3h inh CB: inactive

How did CC(C)(C)C1=NN(C(=O)c2ccc([N+](=O)[O-])cc2)C(O)(C(F)(F)F)C1 (stereo not given) do in these assays?
Cy5 interf NS3h: 0.67; NS3h inh CB: inactive

What do the screens show for `COc1cccc(/C=C2/C(=O)NN(c3ccc(Br)cc3)C2=O)c1`?
Cy5 interf NS3h: inactive; NS3h inh CB: inactive

What do the screens show for `Cc1ccc(S(=O)(=O)C(CC(=O)c2ccc(Cl)cc2)c2ccccc2)cc1` (stereo not given)?
Cy5 interf NS3h: inactive; NS3h inh CB: inactive

Results for CCOc1cc(C=C2C(=O)NC(=O)NC2=O)ccc1OCc1ccc(Cl)cc1 ?
Cy5 interf NS3h: 0.4; NS3h inh CB: inactive

How did COc1ccc(N2C(=O)S/C(=C/c3ccc(OC)c(OC)c3)C2=O)cc1 do in these assays?
Cy5 interf NS3h: inactive; NS3h inh CB: inactive

What do the screens show for `Cc1onc(-c2c(Cl)cccc2Cl)c1C(=O)NCc1ccc(Cl)cc1`?
Cy5 interf NS3h: inactive; NS3h inh CB: inactive

What do the screens show for `CCOC(=O)C1=C(O)/C(=C/c2ccc(OC)c(OC)c2)SC1=Nc1ccc([N+](=O)[O-])cc1`?
Cy5 interf NS3h: inactive; NS3h inh CB: inactive

How did O=C1NN=C2C3CCC4CC12CC1(C3)C(=O)NN=C41 do in these assays?
Cy5 interf NS3h: 0.74; NS3h inh CB: inactive

Results for COc1ccc(/C(C#N)=C/c2ccccc2Br)cc1OC ?
Cy5 interf NS3h: inactive; NS3h inh CB: inactive

What do the screens show for `COc1ccccc1NC(=O)CN(c1ccc(C)cc1)S(=O)(=O)c1ccc(SC)cc1`?
Cy5 interf NS3h: 0.69; NS3h inh CB: inactive

Results for Cc1cc(=O)n2ccc(CN(C)C)c(O)c2n1 ?
Cy5 interf NS3h: 0.62; NS3h inh CB: inactive

Results for COc1ccccc1N1CCN(C(=O)c2ccc(N(C)C)cc2)CC1 ?
Cy5 interf NS3h: 0.66; NS3h inh CB: inactive

How did O=[N+]([O-])c1cccc(-c2ccc(CO)o2)c1 do in these assays?
Cy5 interf NS3h: inactive; NS3h inh CB: inactive

What do the screens show for `CC(=O)C1=C(O)C(=O)N(c2nc3ccccc3s2)C1c1ccc(Cl)cc1Cl` (stereo not given)?
Cy5 interf NS3h: inactive; NS3h inh CB: inactive

How did O=C(NCCO)C(=O)Nc1ccc(F)cc1 do in these assays?
Cy5 interf NS3h: inactive; NS3h inh CB: inactive

How did CC(=O)c1ccc(-n2c(C)ccc2C)cc1 do in these assays?
Cy5 interf NS3h: inactive; NS3h inh CB: inactive

What do the screens show for `CC(=O)c1ccc(Nc2ccc([N+](=O)[O-])cc2[N+](=O)[O-])cc1`?
Cy5 interf NS3h: inactive; NS3h inh CB: inactive

What do the screens show for `O=C(Nc1cccc(Cl)c1)Nc1nnc(/C=C/c2ccccc2Cl)s1`?
Cy5 interf NS3h: inactive; NS3h inh CB: inactive

How did COc1ccc(-n2nc3cc(C)c(NC(=O)c4cccs4)cc3n2)cc1 do in these assays?
Cy5 interf NS3h: inactive; NS3h inh CB: inactive

What do the screens show for `Cc1nc2cc(Nc3nnc(-c4ccc(Cl)cc4)c4ccccc34)ccc2n1C`?
Cy5 interf NS3h: 0.67; NS3h inh CB: inactive

How did Cc1nnc(C)n1/N=C\c1ccc(O)cc1O do in these assays?
Cy5 interf NS3h: inactive; NS3h inh CB: inactive

How did O=C1NN(c2ccccc2)C(=O)/C1=C/c1ccc(-c2ccc(F)cc2)o1 do in these assays?
Cy5 interf NS3h: inactive; NS3h inh CB: inactive

What do the screens show for `Cc1cc(Cl)ccc1OCC(=O)Nc1ccc(Br)cn1`?
Cy5 interf NS3h: 0.76; NS3h inh CB: inactive

Results for C=CCN1C(=O)c2ccccc2C1(O)c1ccc(OC)cc1 (stereo not given) ?
Cy5 interf NS3h: 0.74; NS3h inh CB: inactive

Results for COC(=O)c1ccccc1-c1ccc(/C=C2\C(=O)NN(c3ccccc3)C2=O)o1 ?
Cy5 interf NS3h: inactive; NS3h inh CB: inactive

What do the screens show for `Cc1c(Cl)cccc1NC(=O)Cn1cnc([N+](=O)[O-])n1`?
Cy5 interf NS3h: inactive; NS3h inh CB: inactive

Results for CCC(=O)Nc1cc(OC)ccc1OC ?
Cy5 interf NS3h: inactive; NS3h inh CB: inactive

What do the screens show for `NS(=O)(=O)c1ccc(-c2ccc(/C=C3/C(=O)NN(c4cccc(Cl)c4)C3=O)o2)cc1`?
Cy5 interf NS3h: inactive; NS3h inh CB: inactive

Results for COc1cc(C=C2C(=O)NC(=S)NC2=O)ccc1OCc1ccc(Cl)cc1 ?
Cy5 interf NS3h: 0.68; NS3h inh CB: inactive

What do the screens show for `Cc1cc(C)c(NC(=O)c2cncc(Br)c2)c(C)c1`?
Cy5 interf NS3h: inactive; NS3h inh CB: inactive

What do the screens show for `Cc1ccc(S(=O)(=O)Nc2ccccc2I)cc1[N+](=O)[O-]`?
Cy5 interf NS3h: inactive; NS3h inh CB: inactive

How did Cc1ccccc1NC(=S)NCCOc1ccccc1Cc1ccccc1 do in these assays?
Cy5 interf NS3h: 0.6; NS3h inh CB: inactive

What do the screens show for `CCOc1ccccc1NC(=O)CN(c1cccc([N+](=O)[O-])c1)S(=O)(=O)c1ccccc1`?
Cy5 interf NS3h: inactive; NS3h inh CB: inactive

How did CCCCCCN1C(=O)C(=O)C(=C(O)c2ccccc2)C1c1ccc2c(c1)OCO2 (stereo not given) do in these assays?
Cy5 interf NS3h: inactive; NS3h inh CB: inactive
